{"source": "paper PMC7862700", "about": "“An all-to-all approach to the identification of sequence-specific readers for epigenetic DNA modifications on cytosine”", "assay_in_all_cases": "DAPPL (digital affinity profiling via proximity ligation, sequencing); 10 mM Tris-HCl pH 7.5, 50 mM NaCl, 1 mM DTT, 4% glycerol, room temperature, 30 min; GST-TFs on glutathione beads, 16-mer random dsDNA library, 0.1% formaldehyde crosslink after washing; high values mean tight binding", "details_in_all_cases": "protein: recombinant; tags: N-terminal GST; dsDNA, one strand shown", "key": {"FLI1": {"molecular_target": "T1, FLI1 (Homo sapiens, UniProt Q01543 1-452)", "T1 sequence": "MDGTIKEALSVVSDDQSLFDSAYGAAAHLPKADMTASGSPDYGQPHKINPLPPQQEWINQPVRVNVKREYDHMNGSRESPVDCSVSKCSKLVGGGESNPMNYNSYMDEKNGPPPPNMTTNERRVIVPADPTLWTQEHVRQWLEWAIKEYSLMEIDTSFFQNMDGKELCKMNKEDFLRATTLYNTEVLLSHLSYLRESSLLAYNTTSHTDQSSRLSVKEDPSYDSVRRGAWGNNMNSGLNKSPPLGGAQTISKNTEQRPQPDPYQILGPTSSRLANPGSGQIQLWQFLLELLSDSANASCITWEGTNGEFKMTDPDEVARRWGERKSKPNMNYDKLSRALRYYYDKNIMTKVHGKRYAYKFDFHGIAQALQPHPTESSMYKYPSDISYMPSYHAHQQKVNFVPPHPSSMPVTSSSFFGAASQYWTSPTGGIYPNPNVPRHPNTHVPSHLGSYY", "method_in_brief": "(§1)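 Human transcription factors fused to GST were expressed in yeast, captured on glutathione beads, given DNA barcodes and pooled with a GST-only negative control. Pools were incubated with 200 nmole of a 16-mer random double-stranded DNA library in Tris/NaCl/DTT/glycerol buffer at room temperature for 30 min. They were then washed, crosslinked with 0.1% formaldehyde, proximity-ligated (BsaI/T4 ligase, 1 h, 37 °C), PCR-amplified and sequenced on an Illumina NextSeq500. Binding signal is each 6-mer's read frequency for a factor divided by its frequency for the GST control.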"}, "ELK1": {"molecular_target": "T2, ELK1 (Homo sapiens, UniProt P19419 1-428)", "T2 sequence": "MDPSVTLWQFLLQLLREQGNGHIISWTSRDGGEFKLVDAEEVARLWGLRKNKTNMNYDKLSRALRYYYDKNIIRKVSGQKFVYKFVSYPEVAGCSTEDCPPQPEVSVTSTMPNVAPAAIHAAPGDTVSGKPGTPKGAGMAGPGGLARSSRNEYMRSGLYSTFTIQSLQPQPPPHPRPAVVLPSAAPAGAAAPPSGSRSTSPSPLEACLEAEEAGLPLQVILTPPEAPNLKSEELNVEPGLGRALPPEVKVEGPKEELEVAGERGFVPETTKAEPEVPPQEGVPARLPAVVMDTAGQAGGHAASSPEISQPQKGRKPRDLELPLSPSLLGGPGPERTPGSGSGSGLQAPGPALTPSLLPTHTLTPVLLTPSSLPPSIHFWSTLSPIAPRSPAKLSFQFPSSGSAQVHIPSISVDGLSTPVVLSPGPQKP", "method_in_brief": "as §1"}, "GABPA": {"molecular_target": "T3, GABPA (Homo sapiens, UniProt Q06546 1-454)", "T3 sequence": "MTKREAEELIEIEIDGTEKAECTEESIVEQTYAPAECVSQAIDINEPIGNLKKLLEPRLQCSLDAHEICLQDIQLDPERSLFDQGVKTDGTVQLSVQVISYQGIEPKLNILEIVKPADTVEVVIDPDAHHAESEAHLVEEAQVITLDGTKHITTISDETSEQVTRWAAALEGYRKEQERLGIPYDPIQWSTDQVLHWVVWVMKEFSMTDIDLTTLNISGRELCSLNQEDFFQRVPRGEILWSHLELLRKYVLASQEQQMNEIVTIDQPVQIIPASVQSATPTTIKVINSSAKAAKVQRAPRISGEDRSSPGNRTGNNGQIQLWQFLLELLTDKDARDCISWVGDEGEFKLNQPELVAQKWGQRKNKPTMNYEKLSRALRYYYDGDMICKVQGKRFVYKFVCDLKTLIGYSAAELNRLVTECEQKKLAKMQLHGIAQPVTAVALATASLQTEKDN", "method_in_brief": "as §1"}, "ERG": {"molecular_target": "T4, ERG (Homo sapiens, UniProt P11308 1-479)", "T4 sequence": "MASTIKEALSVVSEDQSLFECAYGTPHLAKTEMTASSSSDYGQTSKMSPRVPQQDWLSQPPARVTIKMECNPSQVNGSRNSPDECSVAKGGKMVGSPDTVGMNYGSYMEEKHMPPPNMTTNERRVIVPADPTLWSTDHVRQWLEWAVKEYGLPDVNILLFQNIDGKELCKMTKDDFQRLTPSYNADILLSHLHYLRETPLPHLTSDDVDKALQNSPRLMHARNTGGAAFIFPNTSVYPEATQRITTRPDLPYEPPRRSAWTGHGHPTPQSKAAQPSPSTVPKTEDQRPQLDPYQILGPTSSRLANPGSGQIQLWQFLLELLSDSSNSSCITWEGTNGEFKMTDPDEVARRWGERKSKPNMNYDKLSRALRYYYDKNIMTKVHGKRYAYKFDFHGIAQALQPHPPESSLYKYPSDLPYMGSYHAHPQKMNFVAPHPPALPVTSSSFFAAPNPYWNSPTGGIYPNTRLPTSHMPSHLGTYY", "method_in_brief": "as §1"}, "ELF1": {"molecular_target": "ELF1 (Homo sapiens, UniProt P32519 1-619)", "sequence (P32519 whole entry)": "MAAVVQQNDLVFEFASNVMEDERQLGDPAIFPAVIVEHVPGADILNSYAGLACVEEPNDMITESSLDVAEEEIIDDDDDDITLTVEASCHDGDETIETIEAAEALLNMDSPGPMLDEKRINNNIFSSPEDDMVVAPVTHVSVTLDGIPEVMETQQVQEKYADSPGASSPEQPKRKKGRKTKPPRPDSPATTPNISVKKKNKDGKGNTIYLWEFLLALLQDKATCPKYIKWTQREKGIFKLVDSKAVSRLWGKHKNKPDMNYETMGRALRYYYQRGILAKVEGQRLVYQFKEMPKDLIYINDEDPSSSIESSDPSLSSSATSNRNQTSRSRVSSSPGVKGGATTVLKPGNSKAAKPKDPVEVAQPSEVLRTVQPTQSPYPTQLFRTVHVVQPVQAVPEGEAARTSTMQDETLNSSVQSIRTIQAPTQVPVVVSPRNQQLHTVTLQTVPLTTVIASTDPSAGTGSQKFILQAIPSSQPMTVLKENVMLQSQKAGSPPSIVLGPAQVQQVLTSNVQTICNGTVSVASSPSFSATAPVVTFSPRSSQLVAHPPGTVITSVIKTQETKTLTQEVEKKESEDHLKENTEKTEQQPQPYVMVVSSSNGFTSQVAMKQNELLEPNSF", "method_in_brief": "as §1"}, "EHF": {"molecular_target": "T5, EHF (Homo sapiens, UniProt Q9NZC4 1-300)", "T5 sequence": "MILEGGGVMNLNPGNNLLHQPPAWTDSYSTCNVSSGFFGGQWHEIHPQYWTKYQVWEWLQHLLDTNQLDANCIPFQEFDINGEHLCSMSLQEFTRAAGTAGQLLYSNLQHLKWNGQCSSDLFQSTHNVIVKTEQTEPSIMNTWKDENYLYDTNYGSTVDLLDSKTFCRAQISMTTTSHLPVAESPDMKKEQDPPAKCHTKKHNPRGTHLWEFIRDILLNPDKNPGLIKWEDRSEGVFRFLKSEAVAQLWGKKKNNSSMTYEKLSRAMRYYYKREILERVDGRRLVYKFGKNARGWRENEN", "method_in_brief": "as §1"}, "SPI1": {"molecular_target": "SPI1 (Homo sapiens, UniProt P17947 1-270)", "method_in_brief": "as §1"}, "SPIB": {"molecular_target": "SPIB (Homo sapiens, UniProt Q01892 1-262)", "sequence (Q01892 whole entry)": "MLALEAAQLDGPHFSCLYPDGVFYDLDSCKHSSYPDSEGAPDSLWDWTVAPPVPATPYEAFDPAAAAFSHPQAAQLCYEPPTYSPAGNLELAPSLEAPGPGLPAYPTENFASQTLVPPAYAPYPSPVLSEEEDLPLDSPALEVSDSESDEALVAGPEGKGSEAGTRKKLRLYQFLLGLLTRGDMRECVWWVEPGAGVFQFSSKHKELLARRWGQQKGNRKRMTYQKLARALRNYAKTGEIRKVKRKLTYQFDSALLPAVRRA", "method_in_brief": "as §1"}, "ELK3": {"molecular_target": "T6, ELK3 (Homo sapiens, UniProt P41970 1-407)", "T6 sequence": "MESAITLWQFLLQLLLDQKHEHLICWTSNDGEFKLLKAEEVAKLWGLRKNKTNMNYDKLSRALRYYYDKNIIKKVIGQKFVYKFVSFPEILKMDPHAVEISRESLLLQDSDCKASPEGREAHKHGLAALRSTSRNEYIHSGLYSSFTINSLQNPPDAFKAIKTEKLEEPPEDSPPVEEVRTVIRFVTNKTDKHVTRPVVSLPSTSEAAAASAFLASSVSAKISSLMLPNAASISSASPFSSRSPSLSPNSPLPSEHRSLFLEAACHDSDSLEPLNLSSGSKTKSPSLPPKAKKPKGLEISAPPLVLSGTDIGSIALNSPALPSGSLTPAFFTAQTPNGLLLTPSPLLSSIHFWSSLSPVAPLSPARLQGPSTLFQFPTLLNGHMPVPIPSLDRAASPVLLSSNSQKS", "method_in_brief": "as §1"}, "FEV": {"molecular_target": "T7, FEV (Homo sapiens, UniProt Q99581 1-238)", "T7 sequence": "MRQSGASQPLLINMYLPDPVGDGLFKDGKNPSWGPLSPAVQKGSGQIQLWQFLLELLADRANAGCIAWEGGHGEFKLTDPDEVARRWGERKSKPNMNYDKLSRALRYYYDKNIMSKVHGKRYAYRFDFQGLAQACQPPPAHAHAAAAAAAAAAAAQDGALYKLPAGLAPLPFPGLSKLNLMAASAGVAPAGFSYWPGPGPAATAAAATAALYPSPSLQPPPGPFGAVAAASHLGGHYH", "method_in_brief": "as §1"}, "ETV5": {"molecular_target": "ETV5 (Homo sapiens, UniProt P41161 1-510)", "sequence (P41161 whole entry)": "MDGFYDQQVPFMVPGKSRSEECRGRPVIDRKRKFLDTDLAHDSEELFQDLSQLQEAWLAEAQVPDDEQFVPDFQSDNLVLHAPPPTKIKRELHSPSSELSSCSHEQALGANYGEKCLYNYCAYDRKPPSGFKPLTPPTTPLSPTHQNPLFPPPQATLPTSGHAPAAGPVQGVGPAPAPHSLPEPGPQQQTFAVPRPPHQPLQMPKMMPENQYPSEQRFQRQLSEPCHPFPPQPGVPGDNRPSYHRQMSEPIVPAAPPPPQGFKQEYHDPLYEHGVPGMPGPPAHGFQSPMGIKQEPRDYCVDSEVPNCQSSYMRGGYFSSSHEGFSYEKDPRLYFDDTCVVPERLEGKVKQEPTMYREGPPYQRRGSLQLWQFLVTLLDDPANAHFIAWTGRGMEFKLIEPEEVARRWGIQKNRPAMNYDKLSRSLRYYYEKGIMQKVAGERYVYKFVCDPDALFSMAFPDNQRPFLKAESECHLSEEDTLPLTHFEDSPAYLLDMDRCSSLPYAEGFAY", "method_in_brief": "as §1"}, "SPIC": {"molecular_target": "T8, SPIC (Homo sapiens, UniProt Q8N5J4 1-248)", "T8 sequence": "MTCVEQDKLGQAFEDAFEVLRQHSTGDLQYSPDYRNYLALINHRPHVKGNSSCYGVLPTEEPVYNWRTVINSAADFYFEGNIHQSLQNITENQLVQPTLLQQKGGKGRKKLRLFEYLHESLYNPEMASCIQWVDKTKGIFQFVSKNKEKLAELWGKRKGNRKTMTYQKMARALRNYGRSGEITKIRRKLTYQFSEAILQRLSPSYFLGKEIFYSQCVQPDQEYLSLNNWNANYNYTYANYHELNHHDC", "method_in_brief": "as §1"}, "ELF4": {"molecular_target": "ELF4 (Homo sapiens, UniProt Q99607 1-663)", "sequence (Q99607 whole entry)": "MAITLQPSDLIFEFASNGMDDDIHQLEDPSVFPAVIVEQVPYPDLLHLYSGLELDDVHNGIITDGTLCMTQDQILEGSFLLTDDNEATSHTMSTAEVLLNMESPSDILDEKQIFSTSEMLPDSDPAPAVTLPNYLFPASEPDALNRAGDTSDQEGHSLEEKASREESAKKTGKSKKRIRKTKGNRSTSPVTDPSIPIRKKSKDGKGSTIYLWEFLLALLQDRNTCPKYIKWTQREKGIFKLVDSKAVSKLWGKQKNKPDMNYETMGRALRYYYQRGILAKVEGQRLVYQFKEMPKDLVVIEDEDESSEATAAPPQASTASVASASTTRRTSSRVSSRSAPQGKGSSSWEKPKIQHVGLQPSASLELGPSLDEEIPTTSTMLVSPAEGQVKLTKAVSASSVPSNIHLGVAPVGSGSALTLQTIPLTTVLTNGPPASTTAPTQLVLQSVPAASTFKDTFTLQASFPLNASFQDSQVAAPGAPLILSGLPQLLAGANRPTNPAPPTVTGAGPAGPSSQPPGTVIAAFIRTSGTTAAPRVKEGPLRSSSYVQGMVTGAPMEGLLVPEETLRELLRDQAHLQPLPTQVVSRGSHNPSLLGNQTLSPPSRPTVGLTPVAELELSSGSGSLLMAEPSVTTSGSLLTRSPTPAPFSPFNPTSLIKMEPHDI", "method_in_brief": "as §1"}, "ELK4": {"molecular_target": "T9, ELK4 (Homo sapiens, UniProt P28324-2 1-405)", "T9 sequence": "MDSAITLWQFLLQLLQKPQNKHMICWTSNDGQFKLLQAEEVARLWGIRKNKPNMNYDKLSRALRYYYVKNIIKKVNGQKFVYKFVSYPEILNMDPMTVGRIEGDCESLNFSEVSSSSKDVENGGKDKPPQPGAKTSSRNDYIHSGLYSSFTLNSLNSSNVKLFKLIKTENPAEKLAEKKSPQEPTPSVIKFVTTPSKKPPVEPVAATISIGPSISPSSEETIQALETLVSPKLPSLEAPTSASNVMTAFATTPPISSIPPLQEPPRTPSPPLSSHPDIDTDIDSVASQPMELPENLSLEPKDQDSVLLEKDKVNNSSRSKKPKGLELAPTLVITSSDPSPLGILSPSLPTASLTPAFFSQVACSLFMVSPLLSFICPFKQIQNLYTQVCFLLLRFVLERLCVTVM", "method_in_brief": "as §1"}, "ETV2": {"molecular_target": "T10, ETV2 (Homo sapiens, UniProt O00321 1-342)", "T10 sequence": "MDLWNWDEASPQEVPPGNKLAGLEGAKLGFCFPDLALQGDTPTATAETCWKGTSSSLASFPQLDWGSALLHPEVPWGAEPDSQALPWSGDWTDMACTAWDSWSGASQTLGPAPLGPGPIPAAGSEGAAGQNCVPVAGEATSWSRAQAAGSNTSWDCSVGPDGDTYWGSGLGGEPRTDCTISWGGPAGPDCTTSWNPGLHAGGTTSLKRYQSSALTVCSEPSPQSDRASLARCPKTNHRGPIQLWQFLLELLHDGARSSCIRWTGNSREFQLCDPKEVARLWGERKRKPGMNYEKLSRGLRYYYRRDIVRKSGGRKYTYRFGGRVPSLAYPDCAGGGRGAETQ", "method_in_brief": "as §1"}, "ELF3": {"molecular_target": "T11, ELF3 (Homo sapiens, UniProt P78545 1-371)", "T11 sequence": "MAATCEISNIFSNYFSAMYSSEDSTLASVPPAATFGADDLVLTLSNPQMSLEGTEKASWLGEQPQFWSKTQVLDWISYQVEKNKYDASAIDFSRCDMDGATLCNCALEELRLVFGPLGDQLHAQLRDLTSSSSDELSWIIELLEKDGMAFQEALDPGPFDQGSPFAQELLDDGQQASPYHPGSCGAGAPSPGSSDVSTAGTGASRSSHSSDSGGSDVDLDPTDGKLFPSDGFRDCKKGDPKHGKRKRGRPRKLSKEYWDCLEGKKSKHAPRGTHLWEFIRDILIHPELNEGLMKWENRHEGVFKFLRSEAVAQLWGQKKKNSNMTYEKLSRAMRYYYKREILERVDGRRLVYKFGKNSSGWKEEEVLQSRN", "method_in_brief": "as §1"}, "ETV1": {"molecular_target": "ETV1 (Homo sapiens, UniProt P50549 1-477)", "sequence (P50549 whole entry)": "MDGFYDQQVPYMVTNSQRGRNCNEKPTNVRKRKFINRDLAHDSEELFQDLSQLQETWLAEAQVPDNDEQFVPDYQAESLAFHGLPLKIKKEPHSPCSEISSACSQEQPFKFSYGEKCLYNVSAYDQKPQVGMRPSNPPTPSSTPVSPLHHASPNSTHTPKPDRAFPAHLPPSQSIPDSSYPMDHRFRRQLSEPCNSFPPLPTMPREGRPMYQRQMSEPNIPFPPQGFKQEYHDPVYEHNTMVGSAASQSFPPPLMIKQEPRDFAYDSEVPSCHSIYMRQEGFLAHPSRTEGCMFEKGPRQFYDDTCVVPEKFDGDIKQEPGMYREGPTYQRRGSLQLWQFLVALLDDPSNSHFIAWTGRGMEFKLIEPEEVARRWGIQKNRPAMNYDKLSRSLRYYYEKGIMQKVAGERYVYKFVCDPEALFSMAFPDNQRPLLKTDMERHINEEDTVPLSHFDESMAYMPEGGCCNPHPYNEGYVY", "method_in_brief": "as §1"}}, "data": [{"sequence": "TGGACA", "values": [{"measurement": "binding signal", "setting": "FLI1", "value": "1.06 fold enrichment (6-mer frequency, TF over GST control)"}, {"measurement": "binding signal", "setting": "ELK1", "value": "1.07 fold enrichment (6-mer frequency, TF over GST control)"}, {"measurement": "binding signal", "setting": "GABPA", "value": "1.11 fold enrichment (6-mer frequency, TF over GST control)"}, {"measurement": "binding signal", "setting": "ERG", "value": "1.05 fold enrichment (6-mer frequency, TF over GST control)"}, {"measurement": "binding signal", "setting": "ELF1", "value": "1.15 fold enrichment (6-mer frequency, TF over GST control)"}, {"measurement": "binding signal", "setting": "EHF", "value": "1.05 fold enrichment (6-mer frequency, TF over GST control)"}, {"measurement": "binding signal", "setting": "SPI1", "value": "1.03 fold enrichment (6-mer frequency, TF over GST control)"}, {"measurement": "binding signal", "setting": "SPIB", "value": "1.08 fold enrichment (6-mer frequency, TF over GST control)"}, {"measurement": "binding signal", "setting": "ELK3", "value": "1.07 fold enrichment (6-mer frequency, TF over GST control)"}, {"measurement": "binding signal", "setting": "FEV", "value": "1.1 fold enrichment (6-mer frequency, TF over GST control)"}, {"measurement": "binding signal", "setting": "ETV5", "value": "1.08 fold enrichment (6-mer frequency, TF over GST control)"}, {"measurement": "binding signal", "setting": "SPIC", "value": "1.05 fold enrichment (6-mer frequency, TF over GST control)"}, {"measurement": "binding signal", "setting": "ELF4", "value": "1.13 fold enrichment (6-mer frequency, TF over GST control)"}, {"measurement": "binding signal", "setting": "ELK4", "value": "1.03 fold enrichment (6-mer frequency, TF over GST control)"}, {"measurement": "binding signal", "setting": "ETV2", "value": "1.03 fold enrichment (6-mer frequency, TF over GST control)"}, {"measurement": "binding signal", "setting": "ELF3", "value": "1.15 fold enrichment (6-mer frequency, TF over GST control)"}, {"measurement": "binding signal", "setting": "ETV1", "value": "1.03 fold enrichment (6-mer frequency, TF over GST control)"}]}]}
